This is a sample that favours compounds with a hit; in the whole collection about 6.2% have one here.
HT1080 IDH1KD tx: qHTS for induction of synthetic lethality in tumor cells producing 2HG: qHTS for the HT-1080-IDH1KD cell line. HT-1080 IDH1 knockdown viability, ATP luminescence, 48 h. Potency, µM (top dose mostly 46.1 µM), for the others: at the highest dose activity, negative = toxicity, most hits filed as cytotoxic. actives 2% (n = 360,000);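 further: 0% = DMSO wells and -100% = cell-free medium wells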
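Cytotoxicity counter-line: IDH1KD HT-1080, 48 h, CellTiter-Glo. Curves classed by r2, magnitude and activity.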
ATXN2 expr inh: Primary qHTS for Inhibitors of ATXN expression | HEK-293 ATXN2-luciferase reporter, luminescence, 24 h | Potency, µM (highest dose often 57 µM), inactives show at the top dose activity change, negative = inhibition, hits mostly inhibitors | actives 0.72% (n = 360,000) | AID 1745845, 2022; further: on the % scale 0 is the no-effect control and ±100 the full control effect; nearly all actives have a fitted effect of over 55% in size
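qHTS (up to 57 uM final) was run with 24 h compound exposure of reporter cells at 37 °C. Each well was multiplexed: SteadyGlo luminescence measured ATXN2-luciferase expression after a fluorogenic Gly-Phe-AFC viability readout (25 uM final).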
KB-V1 MDR tox: qHTS assay for MDR1-selective chemotherapeutics: Primary screen using the drug-selected MDR subline cells KB-V1. KB-V1 MDR cells viability, CellTiter-Glo, 72 h. actives 3.4% (n = 400,000). Potency, µM (series often up to 46.1 µM), hits mostly cytotoxic; further: on the % scale 0 is the no-effect control and ±100 the full control effect; nearly all actives have a fitted effect of over 60% in size
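KB-V1 cells (P-gp-expressing MDR subline of KB-3-1) in phenol-red-free DMEM with 10% FBS were exposed to library compounds over a concentration series for 72 h at 37 degrees C. Viability read by CellTiter-Glo luminescence; concentration-effect curves fitted after normalization.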
KB-3-1 tox: qHTS assay for MDR1-selective chemotherapeutics: Primary screen using the parental adenocarcinoma cell KB-3-1; KB-3-1 viability, CellTiter-Glo ATP luminescence, 72 h; Potency, µM (titrated, usually from 46.1 µM), actives largely listed as cytotoxic; actives 1.4% (n = 400,000); further: on the % scale 0 is the no-effect control and ±100 the full control effect; nearly all actives have a fitted effect of over 60% in size
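Cytotoxicity in the drug-sensitive parental line KB-3-1 was scored as loss of CellTiter-Glo luminescence following 72 h incubation with compound. Values come from curve fitting of normalized concentration-response data.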
S2 tox: Viability Counterscreen for Primary qHTS for Inhibitors of ATXN expression | S2 cells (HEK-293 line with an ATXN2-luciferase reporter) viability, CellTiter-Fluor protease fluorescence, 24 h | Potency, µM (titrated, usually from 56.7 µM), usual class: cytotoxic | actives 0.49% (n = 400,000); further: nearly all actives have a fitted effect of over 40% in size
HT1080-NT tox: qHTS for induction of synthetic lethality in tumor cells producing 2HG: qHTS for the HT-1080-NT fibrosarcoma cell line; HT-1080-NT fibrosarcoma viability, CellTiter-Glo ATP luminescence, 48 h; Potency, µM (top dose mostly 46.1 µM), for inactives: top-dose activity, negative = less viability, usual class: cytotoxic; actives 1.6% (n = 360,000); AID 686970, 2013;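 further: NT is the 2HG producing partner of a matched IDH1 knockdown line; 0% = DMSO-treated cells and -100% = media-only wells without cells; nearly all actives have a fitted effect of over 55% in size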
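Read-out is CellTiter-Glo luminescence after 10 minutes at room temperature, following 48 hours' compound treatment of HT-1080-NT cells (750 cells/well, RPMI, 5% FBS, 37 degrees C).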
The depositor's hits bear a star; i = inactive; ? = inconclusive; nt = no result shown; [ ] = remark or other dose. The call rests on the fitted dose curve; in most records, active means well fitted curve in the direction sought with a large enough effect; inconclusive means small, poorly fitted or top-dose-only effect, or another doubt; inactive means no such curve, though single readings can be large; an effect the other way counts as inactive or inconclusive. Potency means the concentration at half of the fitted maximal effect.

SMILES	HT1080 IDH1KD tx	ATXN2 expr inh	KB-V1 MDR tox	KB-3-1 tox	S2 tox	HT1080-NT tox
Cc1cccc(Cn2c(SCc3ccc(C(=O)NCc4ccccc4F)cc3)nc3ccncc32)c1	nt	?	i	i	?	nt
CCOC(=O)c1c(C)[nH]c(C)c1S(=O)(=O)N1CCC(C(=O)Nc2cc(Cl)ccc2OC)CC1	nt	-22%	i	i	i	nt
CCc1ccc2nc(SCC(=O)Nc3ccccc3N3CCOCC3)c(C#N)cc2c1	4%	-30%	5.8µM*	5.2µM*	i	14%
COc1ccc(CN(C(=O)CSc2nnc(-c3c[nH]c4ccccc34)o2)c2ccc(F)cc2)cc1OC	?	?	15µM*	?	?	?
Cc1cccc(Cc2c(C)nc3nc(SCC(=O)NCc4ccccc4)nn3c2C)c1	nt	-23%	i	15µM*	?	nt
O=[N+]([O-])c1ccc(/C=C/c2ccnc3ccccc23)c([N+](=O)[O-])c1	nt	nt	i	i	nt	nt
O=C(NCc1ccccc1)C(=O)NCC1COc2ccccc2O1 (stereo not given)	10µM*	-14%	5.2µM*	i	?	16µM*
Cc1ccccc1N(CC(=O)NC1CCCC1)C(=O)c1oc(C(C)(C)C)cc1C	2%	-36%	16µM*	i	i	-6%
O=C(CSc1cccc[n+]1[O-])c1cc(Cl)ccc1Cl	2.3µM*	-15%	i	i	nt	-25%
Cc1ccc2c(c1)N(S(=O)(=O)c1cc(-c3onc(C)c3C)ccc1C)CCO2	?	?	?	23µM*	i	?
C#CCN(Cc1ccco1)C(=O)c1ccc(OC2CCN(Cc3ccccn3)CC2)cc1	-1%	-16%	16µM*	i	i	-1%
CCOc1ccc2[nH]c(=O)c(CN(CCc3ccccc3)C(=O)N3CCCC3)cc2c1	-5%	?	i	i	?	-3%
COc1ccc2c(c1OC)C(=O)OC2c1ccc(O)cc1 (stereo not given)	nt	nt	i	i	nt	nt
CC1CC(=O)NN=C1c1ccc(NCC(C)(C)NCC(O)COc2cc(Cl)ccc2C#N)cc1 (stereo not given)	nt	11%	nt	nt	i	nt
COc1ccccc1-c1ncn(Cc2cccc(-c3ccccc3)c2)c1-c1ccco1	?	nt	15µM*	?	nt	?
O=c1cc(O)c2c([nH]1)CCC2	nt	nt	i	?	nt	nt
Cn1c2ccccc2c2n[nH]c(=O)nc21	10%	-35%	i	?	?	15%
COc1ccc(Cl)cc1NC(=O)CN(C)C(=O)CN1C(=O)NC(C)(c2ccc3ccccc3c2)C1=O (stereo not given)	?	-9%	?	10µM*	i	?
O=C(NCc1ccccc1Cl)c1cccc(OC2CCN(C(=O)C3CC3)CC2)c1	-4%	-3%	6.5µM*	?	i	-8%
N#Cc1cc(C#N)c(SCC(=O)N2CC(=O)Nc3ccccc32)nc1N	?	nt	i	?	i	-14%
CCN1CCC(N(Cc2ccc(F)cc2)C(=O)Nc2cccc(C(F)(F)F)c2)CC1	nt	28µM*	i	i	i	nt
COCCCNC(=O)c1c(N)n(/N=C/c2ccccn2)c2nc3ccccc3nc12	15%	4%	5.2µM*	i	i	1%
Oc1ccccc1-c1nc(NCc2ccco2)c2ccccc2n1	-26%	-28%	i	i	i	-25%
COC(=O)/C(=C\Nc1ccc(Cl)cc1Cl)NC(=O)c1ccc(OC)cc1	1.6µM*	-14%	4.1µM*	5.8µM*	?	3.3µM*
COc1cc(-c2noc(-c3ccc(N4CCN(C)CC4)c([N+](=O)[O-])c3)n2)cc(OC)c1OC	nt	10%	i	i	i	nt
SMILES	HT1080 IDH1KD tx	ATXN2 expr inh	KB-V1 MDR tox	KB-3-1 tox	S2 tox	HT1080-NT tox
COc1cc(/C=N\Nc2nc3ccccc3[nH]2)cc(OC)c1OC	-20%	4%	5.8µM*	i	i	-24%
CCOC(=O)Cc1csc(Nc2c(C)n(C)n(-c3ccccc3)c2=O)n1	0%[9.24 µM]	-7%	i	i	i	1%
CC(OC(=O)c1ccc(Cl)nc1)C(=O)Nc1ccc(S(=O)(=O)N2CCCC2)cc1 (stereo not given)	3%	3%	?	i	i	-2%
CCOC(=O)CC(=O)CSc1nc2ccc(C)cc2cc1C#N	7.1µM*	69%	i	i	i	?
CC(C)CCNC(=O)CN1C(=O)COc2ccc(S(=O)(=O)N3CCOCC3)cc21	nt	-5%	i	i	i	nt
O=c1cc(N2CCN(Cc3ccccc3)CC2)[nH]c(=O)n1Cc1ccc(F)cc1	-23%	-18%	i	i	i	5%[9.24 µM]
O=C(c1ccc(C(F)(F)F)cc1)N1CCC(=O)N(C(COCc2ccc(C(F)(F)F)cc2)Cc2ccccc2)CC1 (stereo not given)	-24%	?	i	?	?	?
O=C1C2=C(Nc3ccccc3SC2c2ccccc2C(F)(F)F)c2ccccc21 (stereo not given)	nt	?	?	i	?	nt
C[C@H](NC(c1ccc(F)cc1)c1ccc2cccnc2c1O)c1ccccc1 (stereo not given in full)	nt	nt	i	?	nt	nt
CC(C)=CNNC(=O)c1ccc(O)cc1	nt	nt	i	i	nt	nt
CC[C@@H](C)[C@H](NC(=O)OCc1ccccc1)c1nnc([C@@H](NC(=O)OCc2ccccc2)[C@@H](C)CC)o1	-5%	-8%	i	i	i	-3%
COc1ccccc1NC(=O)CCc1nc(-c2cccs2)no1	18%	5%	i	i	?	7%
